Reference: PubChem BioAssay AID1440 (NMMLSC, 2008)
Fewer than 10 of roughly 220,000 compounds were called active. About 92% were inconclusive and are not listed. The rule behind the calls is not given here. The list is a sample of the results.

These molecules were tested against Guanine nucleotide-binding protein G(o) subunit alpha (Homo sapiens) + Regulator of G-protein signaling 19 (Homo sapiens) (UniProt P09471+P49795) (assay: modulators of human RGS19-Gαo interaction – biochemical, multiplexed bead flow cytometry (AID 1440;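 note: fluorescent Galpha o activated by aluminum fluoride binding bead-coupled RGS19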)). Details: RGS19-Galphao binding, at 10 µM.
Guanine nucleotide-binding protein G(o) subunit alpha (Homo sapiens) + Regulator of G-protein signaling 19 (Homo sapiens), sequence (P09471 whole entry, looked up): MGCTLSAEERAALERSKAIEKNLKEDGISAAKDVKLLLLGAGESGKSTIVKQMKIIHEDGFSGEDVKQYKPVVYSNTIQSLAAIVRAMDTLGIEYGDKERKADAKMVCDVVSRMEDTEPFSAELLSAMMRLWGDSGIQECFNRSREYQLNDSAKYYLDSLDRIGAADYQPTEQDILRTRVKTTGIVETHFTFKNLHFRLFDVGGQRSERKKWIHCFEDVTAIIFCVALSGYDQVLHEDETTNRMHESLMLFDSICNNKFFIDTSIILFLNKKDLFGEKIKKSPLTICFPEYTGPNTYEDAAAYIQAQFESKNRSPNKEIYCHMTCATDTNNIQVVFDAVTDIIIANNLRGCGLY
Guanine nucleotide-binding protein G(o) subunit alpha (Homo sapiens) + Regulator of G-protein signaling 19 (Homo sapiens), sequence (P49795 whole entry, looked up): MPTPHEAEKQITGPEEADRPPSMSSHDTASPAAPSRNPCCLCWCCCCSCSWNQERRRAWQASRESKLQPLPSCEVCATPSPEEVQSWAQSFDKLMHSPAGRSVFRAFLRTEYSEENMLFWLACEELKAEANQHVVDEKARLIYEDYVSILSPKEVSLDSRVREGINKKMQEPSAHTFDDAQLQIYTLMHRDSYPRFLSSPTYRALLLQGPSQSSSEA
For `COC(/C=C/Nc1ccc(C)cc1)=C(C#N)C#N`, the binding response (% of control) was 71.7%.
Work on `COc1ccccc1/C=C/C(=O)OCC(=O)c1c(N)n(C)c(=O)n(C)c1=O` yielded a binding response (% of control) of 109%.
Work on `CCN(CC(=O)Nc1ccccc1OC)C(=O)C1CC2C=CC1C2` (stereo not drawn) yielded a binding response (% of control) of 180%.
For `CCN(CC)C(=O)c1sc(NC(=O)c2cccnc2)c(C(=O)OC)c1C`, the binding response (% of control) was 128%.
With `CN1C(=O)C2(N=c3ccccc3=N2)c2ccccc21` the binding response (% of control) was 103%.
For `CS(=O)(=O)N1CCN(C(=O)c2cc(-c3cccs3)nc3ccccc23)CC1`, the binding response (% of control) was 103%.
With `O=C(O)c1cc(-c2ccccn2)n[nH]1` the binding response (% of control) was 106%.
`Cc1cc(C)cc(-n2c(C)c3c(C)nnc(C)c3c2C)c1` gave a binding response (% of control) of 121%.
`OC1C2(Cc3ccccc3)CN3CCN(C2)CC1(Cc1ccccc1)C3` (stereo not drawn) was tested, and the binding response (% of control) was 71.2%.
`COc1cc(S(=O)(=O)NCCc2ccc3c(c2)OCO3)ccc1-n1cnnn1` was tested, and the binding response (% of control) was 25.7%.
With `COC(=O)c1ccccc1OC(=O)c1ccc(Br)o1` the binding response (% of control) was 102%.
In the case of `CC(C)CNC(=O)COC(=O)c1ccc(Cl)c(S(N)(=O)=O)c1`, the binding response (% of control) is reported as 107%.
For `O=C(Nc1ccccc1N1CCOCC1)c1cccc([N+](=O)[O-])c1`, the binding response (% of control) was 123%.
`O=C(Nc1cccc(-c2cnc3ccccc3n2)c1)c1ccco1` gave a binding response (% of control) of 147%.
In the case of `COc1ccccc1N(C(C)=O)C1SC(=O)N(c2ccccc2)C1=O` (stereo not drawn), the binding response (% of control) is reported as 70.1%.
Molecule `CCOC(=O)N1CCN(C(=O)CCNS(=O)(=O)c2cc(Br)cnc2N)CC1` has a binding response (% of control) of 93.9%.
For `Cc1ccc(S(=O)(=O)N(Cc2ccccc2)Cc2ccco2)cc1`, the binding response (% of control) was 92.7%.
For `COc1cc(/C=N/NC(=O)Cc2ccccc2)ccc1Oc1ccc([N+](=O)[O-])cc1[N+](=O)[O-]`, the binding response (% of control) was 107%.
Molecule `CCOCCCNC(=O)C(c1ccccc1)N(Cc1cccs1)C(=O)CNC(=O)c1ccccc1` (stereo not drawn) has a binding response (% of control) of 222%.
Work on `O=C1CC2(CON=C2c2ccc(F)cc2)C(=O)N1c1ccc(F)cc1` (stereo not drawn) yielded a binding response (% of control) of 72.5%.
For `CCOC(=O)C(=O)Nc1ccccc1C(=O)Nc1ccc(OC)cc1`, the binding response (% of control) was 101%.
In the case of `CCC(C)[C@H](NC(=O)N1CCCC1)C(=O)OC` (stereo partly drawn), the binding response (% of control) is reported as 117%.
Work on `COc1ccc(C)cc1S(=O)(=O)N(CC(=O)O)c1ccc(F)cc1` yielded a binding response (% of control) of 102%.
`CCOC(=O)C1=C(c2ccccc2)OC(N)=C(C#N)C1C(C)C` (stereo not drawn) showed a binding response (% of control) of 109%.
`CS(=O)(=O)N1CCCC(C(=O)NCCc2ccccc2)C1` (stereo not drawn) gave a binding response (% of control) of 71.4%.
Molecule `O=C(NC1(C(F)(F)F)C(=O)Nc2c1c(=O)[nH]c(=O)n2Cc1ccccc1)c1ccc(Cl)cc1` (stereo not drawn) has a binding response (% of control) of 108%.
Molecule `COC(=O)CCN(c1ccccc1)S(=O)(=O)c1ccc(OC)cc1` has a binding response (% of control) of 38.5%.
Work on `CNC(=O)c1c(N)sc2c1CCCCC2` yielded a binding response (% of control) of 60.7%.
`COC(=O)c1ccccc1NC(=S)NC(=O)COc1ccc(C(C)C)cc1` was tested, and the binding response (% of control) was 284%.
For `CCNC(=S)NNC(=O)Nc1ccccc1`, the binding response (% of control) was 89.6%.
`COC(=O)c1cn(NC(=O)C2COc3ccccc3O2)c(=O)c2ccccc12` (stereo not drawn) was tested, and the binding response (% of control) was 40.7%.
Work on `O=C(COc1ccc2ccccc2c1)Nc1cccc2cccnc12` yielded a binding response (% of control) of 110%.
For `COc1ccc(NC(=O)CCNS(=O)(=O)c2ccc(Br)s2)cc1`, the binding response (% of control) was 110%.
`Cc1ccc(S(=O)(=O)N2CC3(C)CN(S(=O)(=O)c4ccc(C)cc4)CC(C)(C2)C3=O)cc1` showed a binding response (% of control) of 103%.
In the case of `Cc1cc(C)nc(SCC(=O)Nc2ncc3c(n2)CC(C)(C)CC3=O)n1`, the binding response (% of control) is reported as 62.4%.
Work on `Cc1cc(NC(=O)Cn2c(=O)c3c(ncn3CCC(C)C)n(Cc3ccccc3)c2=O)no1` yielded a binding response (% of control) of 106%.
Molecule `O=c1c(Cc2ccc(Cl)cc2Cl)c(O)ccn1Cc1ccc(Cl)cc1` has a binding response (% of control) of 97.7%.
With `CCOc1c2ccc(C(=O)NCc3ccc(OC)cc3)cc2nn1CCOC` the binding response (% of control) was 92.2%.
`O=C(Nc1cccnc1)C1CCCN1S(=O)(=O)c1ccc(Cl)c(Cl)c1` (stereo not drawn) showed a binding response (% of control) of 114%.
`COc1ccccc1CNc1ccc(C(=O)O)cc1` was tested, and the binding response (% of control) was 121%.
Molecule `COc1ccc(OC)c(C2C(C#N)=C(N)Oc3c2c(C)nn3-c2cccc(Cl)c2)c1` (stereo not drawn) has a binding response (% of control) of 96.4%.
`Cc1ccc2c(CN3CCN(CCO)CC3)cc(=O)oc2c1C` showed a binding response (% of control) of 111%.
Molecule `CCN1CCCC1CNC(=O)C(NC(=O)C1CCC(C)CC1)C(C)C` (stereo not drawn) has a binding response (% of control) of 107%.
With `O=C(CN1C(=O)S/C(=C/c2cccs2)C1=O)N1CCOCC1` the binding response (% of control) was 99.9%.
`CCOCCCNC(=O)C(c1ccc(Cl)cc1)N(Cc1cccs1)C(=O)CNC(C)=O` (stereo not drawn) gave a binding response (% of control) of 90%.
With `Cc1ccc(-c2cnc(N)n2C)cc1C` the binding response (% of control) was 94.5%.
Molecule `CCc1ccc(OC)c(S(=O)(=O)NCCOc2ccccc2)c1` has a binding response (% of control) of 41.2%.
Molecule `Fc1ccc(CNC(=S)Nc2ccccc2Cl)cc1` has a binding response (% of control) of -28%.
Work on `COC(=O)CCC(=O)Nc1cccc(C(=O)Nc2cccc(Cl)c2)c1` yielded a binding response (% of control) of 100%.
With `Cc1ccc(NC(=O)c2cc(-n3cnnc3)ccc2Cl)cc1` the binding response (% of control) was 100%.
With `CC1(C)CC(=O)C(C(=S)Nc2ccccc2)=C(NCCN2CCOCC2)C1` the binding response (% of control) was 118%.
`Cc1ccc(Cn2ncn3c(cc4ccccc43)c2=O)cc1` gave a binding response (% of control) of 87.2%.
Work on `O=C(NCc1ccco1)C1CCN(S(=O)(=O)N2CCC3(CC2)OCCO3)CC1` yielded a binding response (% of control) of 45.9%.
`CCOc1ccc(C2NC(=O)c3sc(=S)n(-c4ccccc4)c3N2)cc1` (stereo not drawn) was tested, and the binding response (% of control) was 87.5%.
`Cc1ccccc1-n1nc(C)c2cc(C(=O)N3CCN(S(=O)(=O)c4ccc(Cl)cc4)CC3)sc21` was tested, and the binding response (% of control) was 94.8%.
Work on `O=C(Nc1cccc(C(F)(F)F)c1)c1cc2c(s1)-c1ccccc1OC2` yielded a binding response (% of control) of 119%.
`COc1ccc2cnnc(SCC(=O)Nc3ccccc3)c2c1OC` showed a binding response (% of control) of 118%.
With `CCCCN(CC(=O)Nc1c(C)cccc1CC)C(=O)SCC` the binding response (% of control) was 101%.
Molecule `Cc1ccc(C)c(Cn2nnc3c(=O)[nH]c(C4CCCN(C(=O)C5CCCCC5)C4)nc32)c1` (stereo not drawn) has a binding response (% of control) of 109%.
Molecule `COC(=O)c1cc(OC)c(OC)cc1NC(=O)CCC1CCCC1` has a binding response (% of control) of 107%.
For `COc1ccc(CC(=O)OCc2cc3ccccc3[nH]c2=O)cc1`, the binding response (% of control) was 90.7%.
`Cc1cc(NC(=O)c2cnn3c(C(F)(F)F)cc(-c4ccccc4)nc23)no1` was tested, and the binding response (% of control) was 103%.
Molecule `O=C(CN1C(=O)C2C3C=CC(C3)C2C1=O)Nc1cccc2c1CCCC2` (stereo not drawn) has a binding response (% of control) of 187%.
In the case of `Nc1c2c(nc3ccn(Cc4ccccc4)c(=O)c13)CCC2`, the binding response (% of control) is reported as 72.4%.
For `COC(=O)CSc1nnnn1-c1cccc2ccccc12`, the binding response (% of control) was 106%.
Molecule `CN(CCCC(=O)NCc1ccco1)S(=O)(=O)c1ccccc1` has a binding response (% of control) of 98.9%.
Molecule `Fc1ccccc1OCCSc1nnnn1-c1ccccc1` has a binding response (% of control) of 25.6%.
`O=C(c1ccco1)N1CCC(c2nc(-c3ccc(F)cc3)no2)CC1` gave a binding response (% of control) of 75.6%.
`COc1ccc(-c2nc(-c3cccs3)c(-c3cccs3)[nH]2)cc1O` gave a binding response (% of control) of 102%.
For `Cc1cccc(NC(=S)NC2CC3CCC(C2)N3Cc2ccco2)c1` (stereo not drawn), the binding response (% of control) was 113%.
Molecule `CC(NC(=O)Nc1ccc(F)cc1F)c1ccncc1` (stereo not drawn) has a binding response (% of control) of 70.2%.
`CCOc1ccc(-c2c(C(=O)N/N=C/c3ccccc3)nnn2-c2nonc2N)cc1` showed a binding response (% of control) of 91.3%.
`CCCN(CCC)CCOc1cc(C)ccc1C(C)C` gave a binding response (% of control) of 116%.
In the case of `CC(C)C(CC(=O)NCc1ccco1)c1ccco1` (stereo not drawn), the binding response (% of control) is reported as 172%.
With `CCOc1ccc(NC(=O)CSc2nc3ccccc3c(=O)n2CCNC(C)=O)cc1` the binding response (% of control) was 97.9%.
In the case of `O=C(NN=C1CCCCC1)c1ccccc1OCc1ccc(F)cc1`, the binding response (% of control) is reported as 118%.
`Cc1nc2ccccc2c(=O)n1NC(=O)COc1ccccc1` was tested, and the binding response (% of control) was 103%.
With `CC(C)(C)NC(=O)c1ccc2nsnc2c1` the binding response (% of control) was 141%.
`O=C(Nc1nc(N2C(=O)c3ccccc3C2=O)n(-c2ccccc2)n1)c1ccccc1` showed a binding response (% of control) of -19.9%.
Work on `Cn1c(Cl)cnc1C(O)c1ccccc1` (stereo not drawn) yielded a binding response (% of control) of 105%.
`Cc1c(Br)c(C(F)(F)F)nn1CC(=O)N1CCCC1` gave a binding response (% of control) of 99.7%.
`CCOC(=O)c1[nH]nc(-c2cc(CC)c(O)cc2O)c1-c1cscn1` gave a binding response (% of control) of 56.9%.
Work on `CC(=O)N(c1ccc(C(C)C)cc1)C1C=CS(=O)(=O)C1` (stereo not drawn) yielded a binding response (% of control) of 103%.
`CCCCC(=O)Nc1nc(C)c(-c2csc(Nc3cc(Cl)ccc3OC)n2)s1` showed a binding response (% of control) of 148%.
For `COc1cccc(OC)c1C(=O)Nc1ccc(NC(=O)c2ccco2)cc1`, the binding response (% of control) was 112%.
Work on `CCOC(=O)C1=C(c2ccccc2)NC(=O)NC1c1ccc(OCC#N)c(OC)c1` (stereo not drawn) yielded a binding response (% of control) of 119%.
Work on `CCOC(=O)C1Cn2c(nc3c(c2=O)C2(CCCC2)Cc2ccccc2-3)S1` (stereo not drawn) yielded a binding response (% of control) of 102%.
With `CCOC(=O)N1CCC(NC(=O)CCCN2C(=O)CSc3ncccc32)CC1` the binding response (% of control) was 353%.
